According to PubChem BioAssay (Tox21):
Inconclusive results are not listed. Calls of active or inactive are those of the source. Unless noted, calls follow the shape of the dose curve; as a rule, active = well fitted curve in the direction sought with a large enough effect in the repeat runs; inconclusive = weak or mixed curves; inactive = no such curve, though single readings can be large; an effect the other way counts as inactive or inconclusive.

Assays:
[1] = qHTS assay for small molecule agonists of the p53 signaling pathway (AID 651631; calls by dose curve; also: nearly all actives have a fitted effect of over 15% in size)
Outline: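 HCT-116 p53RE-bla reporter line, 16 h compound treatment at 37 °C, then fluorescence after 2 h with B/G FRET substrate.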

[2] = qHTS assay for small molecules that induce genotoxicity in human embryonic kidney cells expressing luciferase-tagged ATAD5 (AID 651632); also: nearly all actives have a fitted effect of over 15% in size
Outline: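 A rise in luciferase signal from ATAD5-tagged HEK293T cells marks genetic stress. Cells were exposed to compounds for 16 hr at 37C, 5% CO2, then luciferase was quantified after a 30 min room-temperature incubation with Amplite.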

[3] = qHTS assay for small molecule agonists of the p53 signaling pathway - cell viability (AID 651633; calls by dose curve;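 also: p53RE-bla HCT reporter cells with a stable beta-lactamase p53 reporter; series mostly up to about 83 µM; nearly all actives have a fitted effect of over 30% in size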)
Outline: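 p53RE-bla cells, seeded at 4,000 per well and rested 5 h at 37 C/5% CO2, received compounds in DMSO for 16 h at 37 C. CellTiter-Glo was then added, and luminescence was read after 30 min at room temperature to gauge cytotoxicity.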

[4] = qHTS assay for small molecules that induce genotoxicity in human embryonic kidney cells expressing luciferase-tagged ATAD5 - cell viability (AID 651634; calls by dose curve; also: nearly all actives have a fitted effect of over 25% in size)
Outline: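 Cytotoxicity counter-readout: after 15.5 hr compound treatment at 37C, live-cell protease activity in ATAD5-luciferase HEK293T cells measured by CellTiter-Fluor fluorescence, 30 min development at 37C.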

[5] = qHTS assay for small molecule disruptors of the mitochondrial membrane potential - cell viability (AID 720634; calls by dose curve;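 also: human HepG2 liver cancer cells; series mostly up to about 83 µM; nearly all actives have a fitted effect of over 20% in size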)
Outline: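 Cytotoxicity was quantified from ATP content by CellTiter-Glo luminescence in the same wells as the MMP dye read-out. HepG2 (2,000 cells/well) were plated overnight and exposed to compounds for 1 hr at 37 C.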

[6] = qHTS assay to test for compound auto fluorescence at 590 nm (red) in HepG2 cells (AID 720674)
Outline: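 Compound auto-fluorescence is scored relative to Rose Bengal sodium, measured at 540/590 nm in live HepG2 cultures after 1 hr compound contact (37 C, 5% CO2).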

[7] = qHTS assay to test for compound auto fluorescence at 535 nm (green) in HepG2 cells (AID 720675)
[8] = qHTS assay to test for compound auto fluorescence at 460 nm (blue) in HEK293 cells (AID 720678)
Outline: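 Triamterene serves as the blue fluorophore standard. Compound signal at 405/460 nm is read in HEK293 wells (2,000 cells, 10% dialyzed FBS) after overnight treatment at 37C.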

[9] = qHTS assay to test for compound auto fluorescence at 590 nm (red) in HEK293 cells (AID 720679)
Outline: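 We plated HEK293 cells in 10% dialyzed FBS medium, let them adhere for 4-5 hr, then added 23 nL compound. Overnight at 37C and 5% CO2 preceded fluorescence measurement at 540/590nm.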

[10] = qHTS assay to test for compound auto fluorescence at 535 nm (green) in HEK293 cells (AID 720680)
[11] = qHTS assay to test for compound auto fluorescence at 460 nm (blue) in HEK293 cell free culture (AID 720681)
Outline: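 Test compounds were pinned into cell-free culture medium (DMEM with 10% FBS) and fluorescence was read directly at Ex/Em 405/460 nm. Signals were expressed as fluorescence equivalents of triamterene, with DMSO vehicle as control.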

[12] = qHTS assay to test for compound auto fluorescence at 535 nm (green) in HEK293 cell free culture (AID 720682)
Outline: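 Steps: dispense DMEM/10% FBS into empty wells; pin in compound or DMSO; measure fluorescence at 485/535 nm. Values are fluorescein equivalents.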

[13] = qHTS assay to test for compound auto fluorescence at 590 nm (red) in HEK293 cell free culture (AID 720683)
Outline: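 Tox21 10K library compounds were pinned into cell-free DMEM with 10% FBS and fluorescence was read at excitation 540 nm. Activity is expressed as Rose Bengal sodium equivalency.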

[14] = qHTS assay to test for compound auto fluorescence at 590 nm (red) in HepG2 cell free culture (AID 720684)
Outline: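 Ex 540 / Em 590 nm read of compound in cell-free MEM (10% FBS). Rose Bengal sodium reference.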

[15] = qHTS assay to test for compound auto fluorescence at 535 nm (green) in HepG2 cell free culture (AID 720686)
[16] = qHTS assay to test for compound auto fluorescence at 460 nm (blue) in HepG2 cells (AID 720687)
Outline: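 Cells (2,000/well in MEM with 10% FBS) attached overnight at 37 C, then were exposed to compound or DMSO for 1 hr at 37 C, 5% CO2. Fluorescence read at Ex/Em 405/460 nm, expressed as triamterene-equivalent signal.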

[17] = target: Glucocorticoid receptor (Homo sapiens) (UniProt P04150); assay: qHTS assay to identify small molecule agonists of the glucocorticoid receptor (GR) signaling pathway (AID 720691; active = well fitted activation curve with a large enough effect in the signal ratio in the repeat runs, not every such curve was filed as active; the % refers to the signal ratio)
Outline: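 Agonist-mode qHTS in HeLa cells stably expressing a glucocorticoid-response-element beta-lactamase reporter. Fluorescence intensity read with FRET substrate (2 h, room temperature) after 18 h compound treatment at 37 C.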

[18] = target: Glucocorticoid receptor (Homo sapiens) (UniProt P04150); assay: qHTS assay to identify small molecule antagonists of the glucocorticoid receptor (GR) signaling pathway (AID 720692; active = well fitted inhibition curve with a large enough effect in the signal ratio in the repeat runs, not every such curve was filed as active; the % refers to the signal ratio)
Outline: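 Inhibition of dexamethasone-driven (5 nM final) beta-lactamase expression was measured in GRE-reporter HeLa cells over 18 h at 37C. Fluorescence was read after 2 h with the B/G FRET substrate at room temperature.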

[19] = qHTS assay to test for compound auto fluorescence at 460 nm (blue) in HepG2 cell free culture (AID 720685)
Outline: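 Cell-free plates of MEM plus 10% FBS received 23 nL compound or DMSO vehicle; blue-channel (405/460 nm) intensity scored against triamterene as reference fluorophore.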
% is scaled to controls: 0 for no effect and ±100 for the full control effect.

Glucocorticoid receptor (Homo sapiens), sequence (P04150 whole entry, looked up): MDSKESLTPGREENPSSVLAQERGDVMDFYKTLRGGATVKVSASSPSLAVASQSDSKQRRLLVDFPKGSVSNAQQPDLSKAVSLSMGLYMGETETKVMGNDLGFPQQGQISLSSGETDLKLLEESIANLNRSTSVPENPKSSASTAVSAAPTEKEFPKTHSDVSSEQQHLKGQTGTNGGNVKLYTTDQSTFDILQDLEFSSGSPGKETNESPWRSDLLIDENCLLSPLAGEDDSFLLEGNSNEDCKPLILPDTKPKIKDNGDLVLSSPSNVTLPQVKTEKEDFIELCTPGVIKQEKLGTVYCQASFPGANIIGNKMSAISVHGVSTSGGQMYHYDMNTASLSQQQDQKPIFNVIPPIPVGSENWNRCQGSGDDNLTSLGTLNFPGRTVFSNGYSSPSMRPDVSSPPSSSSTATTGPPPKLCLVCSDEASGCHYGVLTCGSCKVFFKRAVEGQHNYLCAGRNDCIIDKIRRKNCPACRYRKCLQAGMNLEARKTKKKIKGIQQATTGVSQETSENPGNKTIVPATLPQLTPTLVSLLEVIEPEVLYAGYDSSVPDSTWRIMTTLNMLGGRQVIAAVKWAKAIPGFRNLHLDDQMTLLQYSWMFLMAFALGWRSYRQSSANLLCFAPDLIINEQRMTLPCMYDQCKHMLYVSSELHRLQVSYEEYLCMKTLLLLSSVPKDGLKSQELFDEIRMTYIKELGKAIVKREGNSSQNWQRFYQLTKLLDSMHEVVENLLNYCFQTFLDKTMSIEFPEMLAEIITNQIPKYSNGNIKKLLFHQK

Clc1cc(Cl)c(Cl)c(Cl)c1Cl
inactive: Potency [1] | Potency [2] | outcome [3] | outcome [4] | outcome [5] | outcome [6] | outcome [7] | outcome [8] | outcome [9] | outcome [10] | outcome [11] | outcome [12] | outcome [13] | outcome [14] | outcome [15] | outcome [16] | Potency [17] | outcome [18]

Cc1ccccc1C#N
inactive: Potency [1] | Potency [2] | outcome [3] | outcome [4] | outcome [5] | outcome [6] | outcome [7] | outcome [8] | outcome [9] | outcome [10] | outcome [11] | outcome [12] | outcome [13] | outcome [14] | outcome [19] | outcome [15] | outcome [16]

Cc1cc(C)c(C)c(C)c1
inactive: Potency [1] | Potency [2] | outcome [3] | outcome [4] | outcome [5] | outcome [6] | outcome [7] | outcome [8] | outcome [9] | outcome [10] | outcome [11] | outcome [13] | outcome [14] | outcome [19] | outcome [15] | outcome [16]

CC(C)(C)C(=O)NCCCC(=O)O
inactive: Potency [1] | Potency [2] | outcome [3] | outcome [4] | outcome [5] | outcome [6] | outcome [7] | outcome [8] | outcome [9] | outcome [10] | outcome [11] | outcome [12] | outcome [13] | outcome [16]

CN(C)CCCN(C)C
inactive: activation [1] 3.19% [at 8.3 µM] | activation [2] -0.426% [at 8.08 µM] | activity change, negative = cytotoxicity [3] 10.5% [at 8.08 µM] | activity, negative = cytotoxicity [4] 29.6% [at 8.08 µM] | activity change, negative = cytotoxicity [5] 7.6% [at 8.08 µM] | fluorescence, relative to Rose Bengal [6] -1.07% [at 3.72 µM] | fluorescence, % of fluorescein control [7] -0.223% [at 3.72 µM] | fluorescence, % of triamterene [8] -0.32% [at 3.72 µM] | fluorescence, % of fluorescent control [9] -0.954% [at 3.72 µM] | fluorescence, % of fluorescein [10] -0.137% [at 3.72 µM] | fluorescence, % of fluorescent control [11] -0.55% [at 3.72 µM] | activity change [12] -0.2% [at 3.72 µM] | fluorescence, % of fluorescent control [13] -0.816% [at 3.72 µM] | fluorescence, % of Rose Bengal [14] -0.0354% [at 3.72 µM] | fluorescence, % of fluorescein control [15] -0.197% [at 3.72 µM] | fluorescence, % of fluorescent control [16] -0.76% [at 3.72 µM] | activation [17] -0.0659% [at 6.9 µM] | activity change, negative = inhibition [18] 10.4% [at 7.04 µM]

CCN(CC)CC
inactive: Potency [1] | Potency [2] | outcome [3] | outcome [4] | outcome [5] | outcome [6] | outcome [7] | outcome [8] | outcome [9] | outcome [10] | outcome [11] | outcome [12] | outcome [13] | outcome [14] | outcome [19] | outcome [15] | outcome [16] | Potency [17] | outcome [18]

CN(C)CCc1c[nH]c2ccc(C[C@H]3COC(=O)N3)cc12
inactive: Potency [1] | Potency [2] | outcome [3] | outcome [4] | outcome [5] | outcome [6] | outcome [7] | outcome [8] | outcome [9] | outcome [10] | outcome [11] | outcome [12] | outcome [13] | outcome [14] | outcome [19] | outcome [15] | outcome [16] | Potency [17] | outcome [18]

Cc1ccc(O)c(C(=O)c2ccccc2)c1
inactive: Potency [1] | Potency [2] | outcome [3] | outcome [4] | outcome [5] | outcome [6] | outcome [7] | outcome [8] | outcome [9] | outcome [10] | outcome [11] | outcome [12] | outcome [13] | outcome [14] | outcome [19] | outcome [15] | outcome [16]

CC(C)C[P+](C)(CC(C)C)CC(C)C
inactive: Potency [1] | Potency [2] | outcome [3] | outcome [4] | outcome [5] | outcome [6] | outcome [7] | outcome [8] | outcome [9] | outcome [10] | outcome [11] | outcome [12] | outcome [13] | outcome [14] | outcome [19] | outcome [15] | outcome [16] | Potency [17]

CCOC(=O)COc1ccc2c(C)c(CCN(CC)CC)c(=O)oc2c1Cl
inactive: Potency [1] | Potency [2] | outcome [3] | outcome [4] | outcome [5] | outcome [6] | outcome [7] | outcome [8] | outcome [9] | outcome [10] | outcome [11] | outcome [12] | outcome [13] | outcome [14] | outcome [19] | outcome [16]

Cc1ccc2cccnc2c1
inactive: Potency [1] | Potency [2] | outcome [3] | outcome [4] | outcome [5] | outcome [6] | outcome [7] | outcome [8] | outcome [9] | outcome [10] | outcome [11] | outcome [12] | outcome [13] | outcome [14] | outcome [19] | outcome [15] | outcome [16] | Potency [17] | outcome [18]

CN(C)c1cc(NC(=O)CNC(C)(C)C)c(O)c2c1C[C@H]1C[C@H]3[C@H](N(C)C)C(=O)C(C(N)=O)=C(O)[C@@]3(O)C(=O)C1=C2O
inactive: Potency [1] | Potency [2] | outcome [3] | outcome [4] | outcome [5] | outcome [6] | outcome [7] | outcome [8] | outcome [9] | outcome [10] | outcome [11] | outcome [12] | outcome [13] | outcome [14] | outcome [19] | outcome [15] | outcome [16]

Cc1cc(C)c(N)c(Cl)c1
inactive: Potency [1] | Potency [2] | outcome [3] | outcome [4] | outcome [5] | outcome [6] | outcome [7] | outcome [8] | outcome [9] | outcome [10] | outcome [11] | outcome [12] | outcome [13] | outcome [14] | outcome [19] | outcome [15] | outcome [16] | Potency [17] | outcome [18]

C=CC(=O)OCC[N+](C)(C)C
inactive: Potency [1] | Potency [2] | outcome [3] | outcome [4] | outcome [5] | outcome [6] | outcome [7] | outcome [8] | outcome [9] | outcome [10] | outcome [11] | outcome [12] | outcome [13] | outcome [19] | outcome [15] | outcome [16]
